HP1b chromo inh – blocks HP1-beta chromodomain binding to methylated histone tails; P83916; AlphaScreen HP1-beta / biotin-H3K9me3 peptide binding; Potency, µM (highest dose often 114 µM), for the others: at the highest dose activity change, negative = inhibition, actives largely listed as inhibitors; 390,000 tested, 0.56% active; note: nearly all actives have a fitted effect of over 70% in size
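HP1-beta protein (50 nM final) preincubated 30 min at room temperature with biotinylated H3(1-18)K9me3 peptide (50 nM) in PBS pH 7.4, 0.01% Tween-20, then compound added for 30 min. AlphaScreen streptavidin donor/nickel chelate acceptor beads (10 ug/mL final), 30 min dark, luminescence read.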
BAZ2B inh – BAZ2B (human) inhibition. AID 504333. 360,000 tested, 4.4% active. Q9UIF8. Potency, µM (highest dose often 114 µM), for inactives: top-dose activity change, negative = inhibition, hits mostly inhibitors. AlphaScreen BAZ2B-H3K14Ac peptide displacement; note: % is set by controls: 0 for no effect and ±100 for the full control effect; nearly all actives have a fitted effect of over 60% in size
Target sequence (Q9UIF8 whole entry, looked up): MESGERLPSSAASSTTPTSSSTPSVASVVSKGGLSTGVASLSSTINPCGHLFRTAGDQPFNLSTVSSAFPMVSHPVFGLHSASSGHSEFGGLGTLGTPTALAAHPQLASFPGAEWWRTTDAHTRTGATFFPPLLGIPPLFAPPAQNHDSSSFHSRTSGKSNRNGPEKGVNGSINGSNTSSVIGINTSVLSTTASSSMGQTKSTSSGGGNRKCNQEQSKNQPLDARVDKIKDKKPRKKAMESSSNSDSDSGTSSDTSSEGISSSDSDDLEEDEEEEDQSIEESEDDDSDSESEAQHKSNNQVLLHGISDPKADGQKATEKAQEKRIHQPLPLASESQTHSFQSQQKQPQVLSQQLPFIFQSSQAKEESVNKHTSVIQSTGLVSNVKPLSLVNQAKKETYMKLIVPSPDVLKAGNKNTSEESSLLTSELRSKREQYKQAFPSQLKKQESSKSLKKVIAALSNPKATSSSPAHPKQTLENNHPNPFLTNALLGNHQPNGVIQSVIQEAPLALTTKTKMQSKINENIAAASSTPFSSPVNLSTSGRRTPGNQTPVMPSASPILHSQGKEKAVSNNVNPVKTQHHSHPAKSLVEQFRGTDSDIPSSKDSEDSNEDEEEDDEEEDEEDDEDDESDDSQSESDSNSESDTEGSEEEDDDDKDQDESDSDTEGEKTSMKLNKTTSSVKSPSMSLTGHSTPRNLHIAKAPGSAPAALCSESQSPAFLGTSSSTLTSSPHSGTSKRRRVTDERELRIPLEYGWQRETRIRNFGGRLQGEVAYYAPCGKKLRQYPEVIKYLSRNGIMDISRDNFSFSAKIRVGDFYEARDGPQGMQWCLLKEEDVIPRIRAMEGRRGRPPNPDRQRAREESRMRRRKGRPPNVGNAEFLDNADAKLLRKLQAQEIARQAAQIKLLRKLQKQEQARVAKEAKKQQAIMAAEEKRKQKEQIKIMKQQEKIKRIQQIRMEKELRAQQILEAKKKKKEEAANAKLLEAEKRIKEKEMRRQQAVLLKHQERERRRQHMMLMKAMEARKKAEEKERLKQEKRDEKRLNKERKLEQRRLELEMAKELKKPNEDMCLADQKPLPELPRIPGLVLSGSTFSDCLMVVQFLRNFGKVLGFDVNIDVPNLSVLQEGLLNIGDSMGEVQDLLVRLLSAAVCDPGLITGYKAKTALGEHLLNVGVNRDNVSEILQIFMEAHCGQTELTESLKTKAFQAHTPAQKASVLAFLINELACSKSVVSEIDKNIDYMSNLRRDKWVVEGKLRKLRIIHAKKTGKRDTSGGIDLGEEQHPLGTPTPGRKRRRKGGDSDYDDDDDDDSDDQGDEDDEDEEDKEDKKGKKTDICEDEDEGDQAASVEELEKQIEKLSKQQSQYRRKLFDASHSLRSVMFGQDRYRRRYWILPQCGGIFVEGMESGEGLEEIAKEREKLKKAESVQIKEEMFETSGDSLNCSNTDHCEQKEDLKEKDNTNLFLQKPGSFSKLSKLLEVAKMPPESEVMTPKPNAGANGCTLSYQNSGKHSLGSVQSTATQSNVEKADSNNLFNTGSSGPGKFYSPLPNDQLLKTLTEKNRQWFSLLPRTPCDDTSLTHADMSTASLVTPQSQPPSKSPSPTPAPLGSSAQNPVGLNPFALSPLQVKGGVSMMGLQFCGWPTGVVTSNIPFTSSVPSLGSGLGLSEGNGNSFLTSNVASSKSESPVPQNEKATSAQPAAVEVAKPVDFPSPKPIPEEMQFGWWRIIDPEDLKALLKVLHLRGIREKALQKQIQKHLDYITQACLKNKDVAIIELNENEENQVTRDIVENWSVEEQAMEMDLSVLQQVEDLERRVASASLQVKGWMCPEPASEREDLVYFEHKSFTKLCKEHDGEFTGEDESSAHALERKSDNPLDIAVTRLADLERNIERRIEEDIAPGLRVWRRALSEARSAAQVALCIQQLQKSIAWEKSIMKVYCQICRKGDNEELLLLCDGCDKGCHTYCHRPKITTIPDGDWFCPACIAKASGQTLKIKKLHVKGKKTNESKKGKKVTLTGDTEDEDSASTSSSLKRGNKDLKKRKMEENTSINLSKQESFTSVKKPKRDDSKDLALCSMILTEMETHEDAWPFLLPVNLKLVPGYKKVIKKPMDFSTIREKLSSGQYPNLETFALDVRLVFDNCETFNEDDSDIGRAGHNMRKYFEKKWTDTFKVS
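BAZ2B (50 nM) with biotin-H3(5-23)K14Ac peptide (50 nM) in PBS pH 7.4, 0.01% Tween-20, preformed 30 min, then compound 30 min at room temperature; top concentration 110uM. AlphaScreen streptavidin donor/nickel chelate acceptor beads (10 ug/mL final), 20 min dark, signal read.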
PLK1 PBD inh – PLK1 (human) polo-box domain binding inhibition | 360,000 tested, 2.8% active | Plk1 PBD binding of FITC phosphopeptide, fluorescence polarization | AID 720504 | Potency, µM, inactives show max response, negative = inhibition, usual class: inhibitors; note: series mostly up to about 57 µM; % is set by controls: 0 for no effect and ±100 for the full control effect; nearly all actives have a fitted effect of over 65% in size
JMJD2A Tudor – JMJD2A Tudor domain (human) inhibition; Potency, µM (titrated, usually from 114 µM), for the others: at the top dose activity change, negative = inhibition, actives largely listed as inhibitors; 390,000 tested, 4.4% active; O75164; AlphaScreen JMJD2A-Tudor / H3K4me3 peptide binding; note: % is set by controls: 0 for no effect and ±100 for the full control effect; nearly all actives have a fitted effect of over 50% in size
VDR inhibitor – blocks the human vitamin D receptor; P11473; VDR-SRC2-3 peptide fluorescence polarization, 2 h; Potency, µM, for the others: max response, negative = inhibition, actives largely listed as inhibitors; 400,000 tested, 0.93% active; note: % is set by controls: 0 for no effect and ±100 for the full control effect
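Inhibition of the VDR/SRC2-3 peptide interaction is quantified by fluorescence polarization. Compounds (23 nl, pintool) incubate with the reagents for 2 hours at ambient room temperature.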
L3MBTL1 inh – inhibitors of human L3MBTL1; 230,000 tested, 0.66% active; Q9Y468; Potency, µM (doses to about 57.1 µM), inactives show top-dose activity, negative = inhibition, hits mostly inhibitors; AlphaScreen L3MBTL1–H3K9me1 peptide binding; AID 485360; note: % is set by controls: 0 for no effect and ±100 for the full control effect; nearly all actives have a fitted effect of over 60% in size
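Displacement of a biotinylated histone H3(1-15) peptide monomethylated at Lys9 (75 nM) from L3MBTL1 (50 nM) was measured by AlphaScreen after a 30 min room-temperature compound incubation; cefsulodin titration served as intraplate control.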
The depositor's hits bear a star; u = inconclusive; x = no result shown; ! = not active in a repeat; [ ] = dose if it differs, or a comment. Hits are enriched below; roughly 6.9% of the tested compounds scored in any of these assays. Calls come from the whole dose curve; as a rule, active = well fitted curve in the direction sought with a large enough effect; inconclusive = small, poorly fitted or top-dose-only effect, or another doubt; inactive = no such curve, though single readings can be large; an effect the other way counts as inactive or inconclusive. Potency is the fitted concentration of half-maximal effect.

SMILES	HP1b chromo inh	BAZ2B inh	PLK1 PBD inh	JMJD2A Tudor	VDR inhibitor	L3MBTL1 inh
COc1cccc(CNCCc2ccc3c(c2)OCO3)c1OC	-13.4%	56.2µM*	12.2%	79.4µM*	-1.4%	-6.2%[2.29 µM]
CCOc1ccc(Cl)cc1CNCCc1ccc(F)cc1	42.6%	-18.1%	-1.2%	0.0%	10.3%	14.6%
Oc1c(Br)c(Br)c(Br)c(Br)c1Br	-22.6%	56.2µM*	26.7µM*	u	u	-12.3%
COCCNC(=O)c1c(NC(=O)c2ccc(Br)o2)n(Cc2ccccc2)c2nc3ccccc3nc12	100.4%	21.3%	-9.5%	26.7%	u	-25.9%
O=C1C(c2ccccc2)=C(N2CC2)c2ccccc21	20µM*	35.5µM*	-6.1%	44.7µM*	3.5%	-27.5%
CC(=O)c1cn(Cc2ccc(F)cc2)c2ccccc12	23.0%	-32.8%	2.8%	-2.0%	-16.3%	0.5%
O=C(CSc1ccccn1)Nc1cccc2ccccc12	7.7%	13.1%	21.2µM*	-15.3%	-12.7%	x
COc1ccc(C(=O)C2CN(C)CC2c2ccc(Cl)cc2)cc1 (configuration not stated)	32.5%	-24.1%	3.7%	-17.4%	-12.0%	u
CC(=O)O[C@@H]1CN2CCC1CC2	x	x	x	x	0.1%	x
CCCCCCCCn1sccc1=O	57.5%	u	4.74µM*	-15.9%	3.55µM*	-5.6%
COc1cc2c(ccc3c4cc(OC)c(OC)cc4c[n+](C)c23)cc1O	19.9%	x	-6.0%	-26.4%	-5.2%	x
COc1ccccc1NC(=O)c1cc[n+](C)cc1	15.6%	u	-2.2%	-4.3%	7.0%	3.2%
NNC(=O)c1nn(-c2ccccc2)cc1O	x	-32.3%	x	x	x	u
NCC(CC(=O)O)c1ccc(Cl)s1 (configuration not stated)	x	x	x	x	3.7%	x
O=C1NC(=O)N(c2ccccc2F)C(=O)/C1=C/c1ccc(Oc2ccc([N+](=O)[O-])cn2)cc1	-3.3%	56.2µM*	5.97µM*	u	79.4µM*	x
CCCCC1C(=O)NC(=S)N(C)C1=O (configuration not stated)	-1.5%	x	-12.0%	79.4µM*	u	x
CCOc1cc(CNCCc2cccc(F)c2)ccc1OC	70.8µM*	44.7µM*	-13.0%	1.41µM*	4.9%	x
CCCN1CCC[C@@H]2Cc3cn[nH]c3C[C@H]21	x	x	x	x	0.2%	x
COc1cccc(CNCCc2c[nH]c3ccccc23)c1OC	27.6%	-16.1%	-4.8%	2.9%	8.1%	x
COc1ccc(CCNCc2ccc(OC)c(OC)c2OC)cc1	u	79.4µM*	-1.0%	3.16µM*	5.6%	x
O=C1OC(=O)c2c(Br)c(Br)c(Br)c(Br)c21	45.8%	u	-6.9%	u	-15.9%	-5.3%
COc1ccc(NC(=O)N2CCC3(CC2)OCCO3)cc1	-0.4%	-19.0%	26.7µM*	-15.8%	-22.5%	7.2%
CN1CC[C@@]2(C)c3cc(O)ccc3N(C)C2O1 (some centres not stated)	-15.6%	x	x	-20.7%	-21.8%	x
COC(=O)C1C=C2c3cccc4[nH]cc(c34)CC2N(C)C1 (configuration not stated)	x	39.8µM*	x	x	x	x
CN1CCN2c3ccc(N)cc3CC3(C(=O)NC(=O)NC3=O)C2C1 (configuration not stated)	-12.5%	7.94µM*	-5.6%	89.1µM*	-2.5%	x
SMILES	HP1b chromo inh	BAZ2B inh	PLK1 PBD inh	JMJD2A Tudor	VDR inhibitor	L3MBTL1 inh
OCc1cccc[n+]1CCc1ccccc1	41.2%	x	-21.7%	-10.4%	3.9%	x
CN1CC(C(=O)c2ccc([N+](=O)[O-])cc2)C(c2ccc(Cl)cc2)C1 (configuration not stated)	u	u	-7.0%	44.7µM*	-15.7%	x
CC/C(CC(c1ccccc1)c1c(O)c2ccccc2oc1=O)=N\NC(N)=S (configuration not stated)	u	-0.8%	-8.2%	3.16µM*	-13.4%	-9.6%
CC12CCC3C4CCC(=O)C(O)=C4CCC3C1CCC2OC(=O)CCC1CCCC1 (configuration not stated)	x	x	x	x	-0.2%	x
COc1cc(Br)c(CNCCc2ccc3c(c2)OCO3)cc1OC	u	u	0.5%	25.1µM*	-1.7%	-7.4%
COCOC1CCC2C3CCC4=CC(=O)CCC4=C3C=CC12C (configuration not stated)	u	x	u	79.4µM*	-0.9%	x
NC(CO)Cc1ccccc1 (configuration not stated)	x	x	x	x	5.5%	x
C=C1C(=O)O[C@@H]2C[C@@H](C)[C@@H]3C=CC(=O)[C@@]3(C)[C@@H](OC(=O)CC(=O)O[C@H]3[C@@H]4C(=C)C(=O)O[C@@H]4C[C@@H](C)[C@@H]4C=CC(=O)[C@]43C)[C@H]12	27.0%	-13.3%	u	-33.3%	17.8µM*	x
CNC(C)[C@@H](O)c1ccc(O)cc1 (some centres not stated)	x	x	x	x	-4.2%	x
O=C(N/N=C/c1c(O)n(C2CC2)c(=S)[nH]c1=O)c1ccccc1O	16.5%	44.7µM*	-2.1%	39.8µM*	-3.3%	-15.6%
Cc1ccccc1-n1c(O)c(/C=N/NC(=O)c2ccccc2O)c(=O)[nH]c1=S	-8.5%	44.7µM*	4.23µM*	-27.9%[11.4 µM]	u	u
CN1CCCC2(CCN(C(=O)Oc3ccccc3)CC2)C1	x	x	x	x	-1.3%	x
O=C(O)c1ccc(N=Cc2c(O)n(Cc3ccc(F)cc3)c(=O)[nH]c2=O)cc1	47.3%	-30.4%	1.0%	-11.2%	-24.3%	0.5%
CC[N+](C)(CC)CCCOC(=O)C(O)(c1ccccc1)C1CCCCC1 (configuration not stated)	u	-27.7%	-22.9%	39.8µM*	-18.6%	9.8%
O=c1oc2ccccc2c(O)c1C(c1ccc([N+](=O)[O-])cc1)c1c(O)c2ccccc2oc1=O	0.8%	56.2µM*	u	u	u	u
CC1OC(OC2C(O)CC(OC3C(O)CC(OC4CCC5(C)C(CCC6C5CCC5(C)C(C7=CC(=O)OC7)CCC65O)C4)OC3C)OC2C)CC(O)C1O (configuration not stated)	x	x	x	x	10.4%	x
C/C(CC(c1ccccc1)c1c(O)c2ccccc2oc1=O)=N\Nc1ccc([N+](=O)[O-])cc1[N+](=O)[O-] (configuration not stated)	u	35.5µM*	-24.8%	35.5µM*	112.5%	x
C[C@@H]1CC[C@H]2[C@H](C)[C@H]3CC[C@@]4(O)[C@@H]5CC(=O)[C@H]6CC(=O)CC[C@]6(C)[C@H]5C[C@H]4[C@@H]3CN2C1	x	x	x	x	5.0%	x
Cn1cc(C(=O)Cc2ccccc2)c2ccccc21	-2.1%	12.9%	26.7µM*	u	u	10.2%
C=CCn1c(O)c(/C=N/NC(=O)c2ccncc2)c(=O)[nH]c1=O	42.4%	79.4µM*	5.0%	-22.6%	2.4%	x
CCOC(=O)N(C)C(=O)CSP(=S)(OCC)OCC	x	x	x	x	50.1µM*	x
CCCCCn1c(=O)c(C(=O)Nc2cnccn2)c(O)c2ccccc21	8.9%	13.9%	21.2µM*	44.7µM*	11.6%	6.1%
CC(=O)c1ccc2c(c1)C1C(Cl)C(Sc3ccccc3[N+](=O)[O-])CC1C(c1ccccc1[N+](=O)[O-])N2 (configuration not stated)	-2.8%	-35.2%	-11.1%	-30.0%	16.2%	-26.0%
CC(=O)CC(c1ccc(O)cc1)c1c(O)c2ccccc2oc1=O (configuration not stated)	x	x	x	x	-5.3%	x
O=C(N/N=C/c1c(O)n(-c2ccccc2)c(=O)[nH]c1=O)c1ccncc1	46.4%	u	-2.9%	u	1.9%	-6.9%
